Values joined by “and” are separate entries in the source; they are usually repeats but may differ in a detail not shown here. Equal values may be shown once. Among all 55,000 compounds or so, about 90 (0.2%) were called active. The rule behind the calls is not given here. Many of the other results were omitted from the sample, so actives are more common in it than they were. A structure can be active in one record and inactive in another.
Test: growth inhibitors of anaerobic choline-fed gram-negatives, minimal medium, absorbance (AID 1963822)
Conditions: Gram-negative bacterium anaerobic choline minimal medium
[1] = measured here: choline growth z-score, timepoint 1, stronger effect = lower value

Row | Compound | z-score (stronger effect = lower value) | z-score [1]
1 | Cc1cc(C)nc(SCCn2c(N3CCC(C)CC3)nc3c2c(=O)[nH]c(=O)n3C)n1 | 0.25 (inactive) | 0.24
2 | CCC(C)(C)NC(=O)CN(C)S(=O)(=O)c1cc2c(cc1Cl)NC(=O)CO2 | 0.45 (inactive) | -0.29
3 | COc1ccc(-c2nn(-c3ccccc3)cc2C2CC(c3ccccc3)=NN2S(C)(=O)=O)cc1 (stereo not drawn) | 0.58 (inactive) | 0.97
4 | O=C(Cc1nnc(NC(=O)Nc2cccc(Cl)c2)s1)NCc1ccccc1 | 0.49 (inactive) | 0.9
5 | CCOc1ccc(-c2cc(C(=O)Oc3ccc(OC)cc3)no2)cc1 | -0.02 (inactive) | 0.37
6 | Cn1c(=O)oc2cc(S(=O)(=O)N3CCC4(CC3)Nc3cc(F)ccc3-n3cccc34)ccc21 | -0.55 (inactive) | 0.11
7 | CCOc1ccc(NC(=O)NCCn2c(C(F)(F)F)nc3ccccc32)cc1 | 0.3 (inactive) | 0.45
8 | CC(C)c1nnc2ccc(N3CCN(C(C)C)CC3)nn12 | 0.55 (inactive) | -2.47
9 | COc1cccc(N2C(=O)c3cc(C)nn3CC2(C)C(=O)NCc2ccccc2)c1 (stereo not drawn) | 0.09 (inactive) | -0.96
10 | O=C(c1nnc(-c2ccc(S(=O)(=O)N3CCCC3)cc2)o1)N1CCCC1 | 0.25 (inactive) | 0.12
11 | CC(C)c1nnc(-c2cc3ccccc3n2CC(=O)N(C(C)C)C(C)C)o1 | -0.44 (inactive) | 0.05
12 | COc1ccc(NC(=O)CSc2nc3ccccc3n2Cc2ncc(C)c(OC)c2C)cc1 | 0.8 (inactive) | 0.74
13 | CN1CCC[C@@H]1CCO[C@](C)(c1ccccc1)c1ccc(Cl)cc1 | -1.24 (inactive) and -1.63 (active) and 0.92 (inactive) | 0.36 and -2.85 and -1.59
14 | O=C(NCCc1cscn1)[C@H]1CSCN1C(=O)c1ccccc1 | 0.46 (inactive) | 0.42
15 | O=S(=O)(c1ccc2c(c1)CCCC2)N1CCC2(CC1)Nc1cc(F)ccc1-n1cccc12 | -0.8 (inactive) | -0.36
16 | COCC(=O)Nc1ccc(-c2nc3ccccc3s2)cc1 | -0.9 (inactive) | -0.43
17 | COc1ccc(NS(=O)(=O)c2cc(-c3nc(-c4ccccc4)no3)sc2C)cc1OC | 0.43 (inactive) | -0.06
18 | Cc1ccc(/C=C/c2nc(-c3ccc4c(c3)[nH]c(=O)c(=O)n4C(C)C)no2)cc1 | 0.12 (inactive) | -0.05
19 | Cc1ccc(/C=C/c2nn3c(-c4ccoc4C)nnc3s2)cc1C | -0.03 (inactive) | 0.36
20 | O=C(CCc1nc(CSc2nnc(-c3ccccc3)o2)no1)Nc1ccc(F)c(Cl)c1 | -0.29 (inactive) | -0.24
21 | CCOc1cc(-c2noc(CCCC(=O)Nc3cccnc3)n2)ccc1OC | -0.11 (inactive) | -0.21
22 | O=C(Cn1nc2n(CCc3ccccc3)c(=O)c3ccccc3n2c1=O)NCc1ccccc1Cl | 0.2 (inactive) | 0.39
23 | O=C(NCc1ccc(Cl)cc1)c1ccc(-n2nnc3cccnc32)cc1 | 0.42 (inactive) | 0.46
24 | CCC1Oc2cc(S(=O)(=O)N3CCCC(C(=O)N4CCc5ccccc54)C3)c(C)cc2NC1=O (stereo not drawn) | 0.06 (inactive) | -0.03
25 | O=C(NC1CCCCC1)c1ccc(Cl)c(-n2nnc3cccnc32)c1 | 0.14 (inactive) | 0.44

Row | Compound | z-score (stronger effect = lower value) | z-score [1]
26 | O=C(NCc1ccc2c(c1)OCO2)c1ccc(-c2noc(C3CC3)n2)cc1 | 0.36 (inactive) | 0.22
27 | CCN1CCN(S(=O)(=O)c2ccc(C)cc2C)c2cccnc21 | -0.02 (inactive) | -0.19
28 | CCCN1C(=O)c2ccccc2Sc2cc(-c3noc(/C=C/c4ccccc4)n3)ccc21 | -0.13 (inactive) | 0.3
29 | Cc1ccc(C2C3=C(CCCC3=O)Nc3ccccc3N2C(=O)c2ccccc2)cc1 (stereo not drawn) | -0.78 (inactive) | 0.3
30 | CCOC(=O)c1ccc(NC(=O)CSc2nnc(NC(=O)NC3CCCCC3)s2)cc1 | 0.1 (inactive) | 0.31
31 | COc1ccnc2c1c(=O)n(CC(=O)N1CCCc3ccccc31)c(=O)n2C | 1.04 (inactive) | 0.31
32 | Cc1cccc(C2C3=C(CC(c4ccccc4)CC3=O)Nc3onc(C)c32)c1 (stereo not drawn) | 1.84 (inactive) | 1.45
33 | C=CCn1c(=O)c(=O)n(Cc2ccc(C(=O)N3CCC(N4CCCCC4)CC3)cc2)c2ccccc21 | 0.52 (inactive) | 0.14
34 | COc1cc(C2Nc3c(C)cc(C)cc3[C@H]3OCC[C@@H]23)cc(Br)c1OC (stereo partly drawn) | 0.49 (inactive) | 0.1
35 | COC(=O)c1cnc(N(C)C2CCCCC2)c2ccccc12 | 0.22 (inactive) | -0.03
36 | CCOc1ccc(CNC(=O)C2(NS(=O)(=O)c3cccc4cccnc34)CCCCC2)cc1 | 0.35 (inactive) | 0.16
37 | Cc1ccc2c(c1)c1c(n2CC(O)CNCc2ccccc2)CCCC1 (stereo not drawn) | -2.96 (active) | -0.69
38 | Cc1nn(-c2ccccc2)c2sc(C(=O)N3CCN(c4cccc(Cl)c4)CC3)cc12 | 0.97 (inactive) | 1.5
39 | CCCCOc1ccccc1C1CC(=O)Nc2c1c(C)nn2-c1ccc2nncn2n1 (stereo not drawn) | 0.78 (inactive) | 0.83
40 | c1ccc(CCNc2c3c(nc4nncn24)CCC3)cc1 | 0.56 (inactive) | 0.78
41 | COc1ccc(NC(=O)c2cccc(-c3nc(-c4ccc(F)cc4)no3)c2)cc1OC | -1 (inactive) | -0.62
42 | COc1ccc(-c2cc3nc(C)cc(N4CCOCC4)n3n2)cc1OC | 0.32 (inactive) | -0.41
43 | O=C(COc1ccccc1)Nc1noc(-c2ccc(Cl)cc2)n1 | -0.07 (inactive) | -0.68
44 | COc1ccc(NC(=O)c2ccc(-c3nc(-c4ccccc4)no3)cc2)cc1 | -1.61 (inactive) | -1.39
45 | CCC(=O)NCCc1nc2cc(NC(=O)C3CCCCC3)ccc2n1C | -0.79 (inactive) | -0.11
46 | CCN1CCN(C(=O)c2cc(N(C)S(=O)(=O)c3ccccc3)ccn2)CC1 | 0.78 (inactive) | 0.89
47 | Cc1ccc(-n2nc(N3CCCN(C(=O)C4CCC4)CC3)ccc2=O)cc1C | -0.57 (inactive) | 1.18
48 | CC(C)NC(=O)Cc1csc(NC(=O)C2CC2)n1 | 0.37 (inactive) | -0.55
49 | Cc1nc(Nc2ccccc2)nc2c1C(=O)CC(C)C2 (stereo not drawn) | 0.7 (inactive) | 0.46

From PubChem BioAssay AID1963822 (ICCB-Longwood Screening Facility, Harvard Medical School, 2024)
